# Experimental data as given in PubChem BioAssay (NCATS).
# Results filed as inconclusive are left out. A call without a number means that no potency is given here. Values without a mark were called inactive. The source made the active and inactive calls. Calls come from the whole dose curve; as a rule, active = well fitted curve in the direction sought with a large enough effect; inconclusive = small, poorly fitted or top-dose-only effect, or another doubt; inactive = no such curve, though single readings can be large; an effect the other way counts as inactive or inconclusive.
# Assays:
# CRL-7250 = normal cell line; experiment: Cytotoxic Profiling of Annotated Libraries Using Quantitative High-Throughput Screening (AID 1296008); conditions: Five cell lines viability, CellTiter-Glo ATP luminescence, 48-72 h; max response: stronger effect = lower value; note: nearly all actives have a fitted effect of over 60% in size; note: potency is the fitted concentration of half-maximal effect
# Summary of the method: (§1)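 Compounds were pin-transferred onto cells and incubated 48 or 72 hr at 37 degree Celsius, 95% humidity. CellTiter-Glo was added, plates sat 10 min at room temperature, then ATP-coupled luminescence was imaged as the viability read-out.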
# HEK293 = experiment: as above; conditions: Five cell lines viability, CellTiter-Glo ATP luminescence, 48-72 h; max response: stronger effect = lower value
# Summary of the method: as §1
# HaCat [1] = experiment: as above; conditions: Five cell lines viability, CellTiter-Glo ATP luminescence, 48-72 h; max response: stronger effect = lower value
# Summary of the method: as §1
# KB-3-1 = experiment: as above; conditions: Five cell lines viability, CellTiter-Glo ATP luminescence, 48-72 h; max response: stronger effect = lower value
# Summary of the method: as §1
# NIH3T3 [2] = experiment: as above; conditions: Five cell lines viability, CellTiter-Glo ATP luminescence, 48-72 h; max response: stronger effect = lower value
# Summary of the method: as §1
# HACAT [3] = experiment: qHTS assay to identify novel small-molecules to repurpose for Merkel cell carcinoma treatment (AID 1296009); conditions: MCC and control cell lines, CellTiter-Glo viability, 72 h; at 44.8 µM (top of the series) unless noted; note: nearly all actives have a fitted effect of over 60% in size
# Summary of the method: (§2)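 Cells exposed to NPC (8-point) and MIPE (11-point) compound dilutions for 72 hr at 37 degree celsius; viability read by CellTiter-Glo luminescence, normalized to no-cell and DMSO in-plate controls.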
# HEK293T [4] = experiment: as above; conditions: MCC and control cell lines, CellTiter-Glo viability, 72 h; at 44.8 µM (top of the series) unless noted
# Summary of the method: as §2
# MCC-13 = experiment: as above; conditions: MCC and control cell lines, CellTiter-Glo viability, 72 h; series mostly up to 46 µM
# Summary of the method: as §2
# MCC-26 = experiment: as above; conditions: MCC and control cell lines, CellTiter-Glo viability, 72 h; series mostly up to 46 µM
# Summary of the method: as §2
# MKL-1 = experiment: as above; conditions: MCC and control cell lines, CellTiter-Glo viability, 72 h; series mostly up to 46 µM
# Summary of the method: as §2
# MKL-2 = experiment: as above; conditions: MCC and control cell lines, CellTiter-Glo viability, 72 h; series mostly up to 46 µM
# Summary of the method: as §2
# UISO = experiment: as above; conditions: MCC and control cell lines, CellTiter-Glo viability, 72 h; series mostly up to 46 µM
# Summary of the method: as §2
# WaGa = experiment: as above; conditions: MCC and control cell lines, CellTiter-Glo viability, 72 h; series mostly up to 46 µM
# Summary of the method: as §2
# C33A = experiment: Primary qHTS to identify gynecologic anti-cancer compounds using libraries of approved drugs and bioactive compounds (AID 1345084); conditions: Gynecologic cancer cell panel viability, ATPlite luminescence, 48 h; series mostly up to 57.5 µM; note: nearly all actives have a fitted effect of over 55% in size
# Summary of the method: (§3)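 Five-concentration response, 48 h; readout is ATP-driven luciferase luminescence.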
# CAOV3 = experiment: as above; conditions: Gynecologic cancer cell panel viability, ATPlite luminescence, 48 h; series mostly up to 57.5 µM
# Summary of the method: as §3
# CASKI = experiment: as above; conditions: Gynecologic cancer cell panel viability, ATPlite luminescence, 48 h; series mostly up to 57.5 µM
# Summary of the method: as §3
# Es-2 = experiment: as above; conditions: Gynecologic cancer cell panel viability, ATPlite luminescence, 48 h; series mostly up to 57.5 µM
# Summary of the method: as §3
# Hek293T [5] = experiment: as above; conditions: Gynecologic cancer cell panel viability, ATPlite luminescence, 48 h, control line for the selectivity index; series mostly up to 57.5 µM
# Summary of the method: as §3
# HeLa = experiment: as above; conditions: Gynecologic cancer cell panel viability, ATPlite luminescence, 48 h; series mostly up to 57.5 µM
# Summary of the method: as §3
# NIH3T3 [6] = experiment: qHTS assay to identify novel small-molecules to repurpose for Merkel cell carcinoma treatment (AID 1296009); conditions: MCC and control cell lines, CellTiter-Glo viability, 72 h; at 44.8 µM (top of the series) unless noted; note: nearly all actives have a fitted effect of over 60% in size
# Summary of the method: as §2
compound,measurement,setting,value
COc1cc(Cc2cnc(N)nc2N)cc(OC)c1OC,outcome,CRL-7250,inactive
same,outcome,HEK293,inactive
same,outcome,HaCat [1],inactive
same,max response,KB-3-1,8.08%
same,max response,NIH3T3 [2],-0.336%
same,outcome,HACAT [3],inactive
same,outcome,HEK293T [4],inactive
same,Potency,MCC-13,inactive
same,Potency,MCC-26,inactive
same,Potency,MKL-1,inactive
same,Potency,MKL-2,inactive
same,Potency,UISO,inactive
same,Potency,WaGa,inactive
same,Potency,C33A,inactive
same,Potency,CAOV3,inactive
same,Potency,CASKI,inactive
same,Potency,Es-2,inactive
same,Potency,Hek293T [5],inactive
CO[C@@]1(NC(=O)CSCC#N)C(=O)N2C(C(=O)O)=C(CSc3nnnn3C)CS[C@@H]21,max response,CRL-7250,2.03%
same,max response,HEK293,-2.42%
same,outcome,HaCat [1],inactive
same,max response,KB-3-1,1.86%
same,max response,NIH3T3 [2],-0.696%
same,outcome,HACAT [3],inactive
same,Potency,MCC-13,inactive
same,Potency,MCC-26,inactive
same,Potency,MKL-1,inactive
same,Potency,UISO,inactive
same,Potency,C33A,inactive
same,Potency,CAOV3,inactive
same,Potency,CASKI,inactive
same,Potency,Es-2,inactive
same,Potency,HeLa,inactive
same,Potency,Hek293T [5],inactive
CN(C)CCOC(=O)COc1ccc(Cl)cc1,max response,CRL-7250,-13.3%
same,max response,HEK293,2.83%
same,outcome,HaCat [1],inactive
same,max response,KB-3-1,-1.09%
same,max response,NIH3T3 [2],0.547%
same,outcome,HACAT [3],inactive
same,Potency,MCC-13,inactive
same,Potency,MCC-26,inactive
same,Potency,MKL-1,inactive
same,Potency,MKL-2,inactive
same,Potency,UISO,inactive
same,Potency,WaGa,inactive
same,Potency,C33A,inactive
same,Potency,CAOV3,inactive
same,Potency,CASKI,inactive
same,Potency,Es-2,inactive
same,Potency,HeLa,inactive
same,Potency,Hek293T [5],inactive
NC(Cc1ccc(Cl)cc1)C(=O)O (stereo unspecified),max response,CRL-7250,-4.47%
same,outcome,HEK293,inactive
same,outcome,HaCat [1],inactive
same,max response,KB-3-1,-13.5%
same,max response,NIH3T3 [2],4.7%
same,outcome,HACAT [3],inactive [at 0.588 µM]
same,outcome,HEK293T [4],inactive [at 0.588 µM]
same,"activity change, negative = cytotoxicity",MCC-13,20.3% [at 0.597 µM]
same,"activity change, negative = cytotoxicity",MCC-26,17.1% [at 0.597 µM]
same,"activity change, negative = cytotoxicity",MKL-1,8.15% [at 0.597 µM]
same,"activity change, negative = cytotoxicity",MKL-2,20% [at 0.597 µM]
same,"activity change, negative = cytotoxicity",UISO,36.5% [at 0.597 µM]
same,"activity change, negative = cytotoxicity",WaGa,12.8% [at 0.597 µM]
same,"activity change, negative = cytotoxicity",C33A,13.6% [at 0.462 µM]
same,"activity change, negative = cytotoxicity",CAOV3,0.059% [at 0.462 µM]
same,"activity change, negative = cytotoxicity",CASKI,7.36% [at 0.462 µM]
same,"activity change, negative = cytotoxicity",Es-2,1.05% [at 0.462 µM]
same,"activity change, negative = cytotoxicity",HeLa,14.4% [at 0.462 µM]
same,"activity change, negative = cytotoxicity",Hek293T [5],0.47% [at 0.462 µM]
C[C@]12C=CC(=O)C=C1CC[C@H]1[C@@H]3C[C@@H](O)[C@](O)(C(=O)CO)[C@@]3(C)C[C@H](O)[C@@]12F,max response,CRL-7250,3.67%
same,outcome,HEK293,inactive
same,max response,HaCat [1],-5.14%
same,max response,KB-3-1,41.4%
same,outcome,NIH3T3 [2],inactive
same,outcome,HEK293T [4],inactive
same,Potency,MCC-13,inactive
same,Potency,MCC-26,inactive
same,Potency,MKL-2,inactive
same,outcome,NIH3T3 [6],inactive
same,Potency,UISO,inactive
same,Potency,WaGa,inactive
same,Potency,C33A,inactive
same,Potency,CAOV3,inactive
same,Potency,CASKI,inactive
same,Potency,Es-2,inactive
same,Potency,HeLa,inactive
same,Potency,Hek293T [5],inactive
CCN(CC)CCNC(=O)c1cc(S(C)(=O)=O)ccc1OC,max response,CRL-7250,1.79%
same,max response,HEK293,-8.18%
same,max response,HaCat [1],-0.825%
same,max response,KB-3-1,6.27%
same,max response,NIH3T3 [2],-1.98%
same,Potency,MCC-13,inactive
same,Potency,MCC-26,inactive
same,Potency,MKL-1,inactive
same,Potency,MKL-2,inactive
same,Potency,UISO,inactive
same,Potency,WaGa,inactive
same,Potency,C33A,inactive
same,Potency,CAOV3,inactive
same,Potency,CASKI,inactive
same,Potency,Es-2,inactive
same,Potency,HeLa,inactive
NC(=O)N1c2ccccc2C=Cc2ccccc21,outcome,CRL-7250,inactive
same,max response,HEK293,2.7%
same,max response,HaCat [1],-8.83%
same,max response,KB-3-1,-5.38%
same,max response,NIH3T3 [2],2.27%
same,Potency,MCC-13,inactive
same,Potency,MCC-26,inactive
same,Potency,MKL-1,inactive
same,Potency,MKL-2,inactive
same,Potency,UISO,inactive
same,Potency,WaGa,inactive
same,Potency,C33A,inactive
same,Potency,CAOV3,inactive
same,Potency,CASKI,inactive
same,Potency,Es-2,inactive
same,Potency,Hek293T [5],inactive
CC(C(=O)O)c1ccc(CC2CCCC2=O)cc1 (stereo unspecified),max response,CRL-7250,2.29%
same,outcome,HEK293,inactive
same,max response,HaCat [1],-3.69%
same,max response,KB-3-1,-8.05%
same,max response,NIH3T3 [2],-16.1%
same,outcome,HEK293T [4],inactive
same,Potency,MCC-13,inactive
same,Potency,MCC-26,inactive
same,Potency,MKL-1,inactive
same,Potency,MKL-2,inactive
same,Potency,UISO,inactive
same,Potency,WaGa,inactive
same,Potency,C33A,inactive
same,Potency,CAOV3,inactive
same,Potency,CASKI,inactive
same,Potency,Es-2,inactive
same,Potency,HeLa,inactive
same,Potency,Hek293T [5],inactive
NC(=O)c1cn(Cc2c(F)cccc2F)nn1,outcome,CRL-7250,inactive
same,max response,HEK293,4.15%
same,max response,HaCat [1],0.796%
same,max response,KB-3-1,-1.38%
same,max response,NIH3T3 [2],-0.364%
same,Potency,MCC-13,inactive
same,Potency,MCC-26,inactive
same,Potency,MKL-1,inactive
same,Potency,MKL-2,inactive
same,Potency,UISO,inactive
same,Potency,WaGa,inactive
same,Potency,C33A,inactive
same,Potency,CAOV3,inactive
same,Potency,CASKI,inactive
same,Potency,Es-2,inactive
same,Potency,HeLa,inactive
same,Potency,Hek293T [5],inactive
CC(C)NNC(=O)c1ccncc1,max response,CRL-7250,-3.48%
same,max response,HEK293,-10.4%
same,outcome,HaCat [1],inactive
same,max response,KB-3-1,-1.28%
same,outcome,NIH3T3 [2],inactive
same,outcome,HACAT [3],inactive
same,Potency,MCC-13,inactive
same,Potency,MCC-26,inactive
same,Potency,MKL-1,inactive
same,Potency,MKL-2,inactive
same,outcome,NIH3T3 [6],inactive
same,Potency,UISO,inactive
same,Potency,WaGa,inactive
same,Potency,C33A,inactive
same,Potency,CAOV3,inactive
same,Potency,CASKI,inactive
same,Potency,Es-2,inactive
same,Potency,Hek293T [5],inactive
NC(N)=N/N=C/c1c(Cl)cccc1Cl,max response,CRL-7250,3.75%
same,Potency,HEK293,18.8 µM (active)
same,max response,HaCat [1],-6.3%
same,max response,KB-3-1,0.665%
same,max response,NIH3T3 [2],3.93%
same,Potency,MCC-13,inactive
same,Potency,MCC-26,inactive
same,Potency,MKL-1,inactive
same,Potency,MKL-2,inactive
same,Potency,UISO,inactive
same,Potency,C33A,inactive
same,Potency,CAOV3,inactive
same,Potency,CASKI,inactive
same,Potency,Es-2,inactive
same,Potency,HeLa,inactive
same,Potency,Hek293T [5],inactive
CCN(Cc1ccncc1)C(=O)C(CO)c1ccccc1 (stereo unspecified),max response,CRL-7250,-20.8%
same,max response,HEK293,-10.1%
same,outcome,HaCat [1],inactive
same,max response,KB-3-1,6.96%
same,max response,NIH3T3 [2],-10.9%
same,outcome,HACAT [3],inactive
same,Potency,MCC-13,inactive
same,Potency,MCC-26,inactive
same,Potency,MKL-2,inactive
same,Potency,UISO,inactive
same,Potency,WaGa,inactive
same,Potency,C33A,inactive
same,Potency,CAOV3,inactive
same,Potency,CASKI,inactive
same,Potency,Es-2,inactive
same,Potency,Hek293T [5],inactive
